Outcome and AC50 data for six molecules are collected here from PubChem BioAssay (EPA / NIEHS).

The target of assay [1] is Transcription factor E2F1 (Homo sapiens) (UniProt Q01094). Put plainly: ATG_E2F_CIS: Attagene CIS-FACTORIAL HepG2 Assay for human E2F Transcription Factor 1 (AID 2282935). The following applies: HepG2 Attagene cis-reporter, E2F reporter RNA transcripts; actives raise or lower the signal. The method in brief: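 Cis-element reporter mRNA induction in transiently transfected HepG2, 24 h exposure. Activity fitted in both directions relative to DMSO negative control.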
Chain of Transcription factor E2F1 (Homo sapiens) (Q01094 whole entry, looked up): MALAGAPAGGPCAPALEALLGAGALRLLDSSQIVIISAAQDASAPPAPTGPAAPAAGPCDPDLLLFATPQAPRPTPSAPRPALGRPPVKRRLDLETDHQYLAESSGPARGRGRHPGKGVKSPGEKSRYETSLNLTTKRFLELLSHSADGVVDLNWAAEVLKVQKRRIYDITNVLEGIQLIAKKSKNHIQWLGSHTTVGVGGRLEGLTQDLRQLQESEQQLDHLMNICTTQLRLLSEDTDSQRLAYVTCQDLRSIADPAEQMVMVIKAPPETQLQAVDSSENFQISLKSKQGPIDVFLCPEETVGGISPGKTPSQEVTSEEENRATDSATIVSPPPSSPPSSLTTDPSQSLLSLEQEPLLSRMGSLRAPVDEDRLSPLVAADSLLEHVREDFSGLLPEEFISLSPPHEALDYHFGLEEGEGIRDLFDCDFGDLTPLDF

The nature of assay [2]: ATG_E_Box_CIS: Attagene CIS-FACTORIAL HepG2 Assay for human Enhancer Box (E-box) (AID 2282936). The conditions noted are these: HepG2 E-box cis-reporter transcription, actives raise or lower the signal. The method in brief: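 Cells: HepG2 (human liver), transient MRTU transfection. Exposure 24 h. RNA → oligo(dT) RT → PCR → 6-FAM label → HpaI → CE. Activity fitted both directions relative to DMSO.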

A short description of assay [3]: ATG_M_61_CIS: Attagene CIS-FACTORIAL HepG2 Assay for M61 Transcription Factor (Internal Marker) (AID 2282937). The conditions noted are these: HepG2 Attagene CIS-FACTORIAL M61 internal marker reporter; actives raise or lower the signal. Put shortly: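 Using transiently transfected HepG2 liver cells, reporter transcript levels were assessed 24 h post-dosing by RT-PCR and capillary electrophoresis. Changes in either direction were fitted relative to DMSO controls.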

Assay [4] in a line: ATG_ERE_CIS: Attagene CIS-FACTORIAL HepG2 Assay for Estrogen Response Element (ERE) (AID 2282940). The conditions noted are these: HepG2 ERE cis-reporter, Attagene RNA transcript; actives raise or lower the signal. The method in brief:
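Readout: reporter mRNA induction by RT-PCR, FAM-labelled primer extension, HpaI digestion and capillary electrophoresis, 24 h after dosing transfected HepG2 cells. Endogenous transcription factors act on cis-element-regulated reporters. Gain or loss fitted against DMSO.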

The nature of assay [5]: ATG_Ets_CIS: Attagene CIS-FACTORIAL HepG2 Assay for human Erythroblast Transformation Specific (ETS) (AID 2282941). The following applies: HepG2 ETS cis-reporter transcription, actives raise or lower the signal. Put shortly:
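After transient cis-reporter transfection, HepG2 cells receive test chemical for 24 h. Reporter mRNA levels, measured by RT-PCR and capillary electrophoresis fluorescence, are analysed bidirectionally relative to the DMSO baseline.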

Assay [6] has as its target Hepatocyte nuclear factor 3-beta (Homo sapiens) (UniProt Q9Y261). Nature of the assay: ATG_FoxA2_CIS: Attagene CIS-FACTORIAL HepG2 Assay for human Forkhead box A2 (FOXA2) (AID 2282942). The conditions noted are these: HepG2 cis-reporter transcription factor activity, 24 h; actives raise or lower the signal. Put shortly: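 Fluorescence signal of reporter cDNA fragments, separated by capillary electrophoresis, reflects endogenous transcription factor activity in transfected HepG2 after 24 h. Both increases and decreases fitted against DMSO.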

Assay [7] is described as follows: ATG_FoxO_CIS: Attagene CIS-FACTORIAL HepG2 Assay for human Forkhead box O (FoxO) (AID 2282943). The conditions noted are these: HepG2 Attagene cis-reporter, FoxO element, mRNA; actives raise or lower the signal. Put shortly: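 Human hepatoma HepG2 cells carry transiently introduced reporter transcription units controlled by cis promoter elements. Chemical treatment lasted 24 h, and mRNA signal was compared with DMSO.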

The nature of assay [8]: ATG_GATA_CIS: Attagene CIS-FACTORIAL HepG2 Assay for human GATA Binding Protein (AID 2282944). The following applies: HepG2 GATA cis-element reporter, Attagene multiplex mRNA; actives raise or lower the signal. Put shortly: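 Read-out: fluorescent reporter mRNA fragments resolved by capillary electrophoresis after RT-PCR. Human liver HepG2 cells carried transiently transfected cis-regulated reporter constructs; chemicals incubated 24 h; gain or loss of signal fitted relative to DMSO.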

Assay [9] is described as follows: ATG_GLI_CIS: Attagene CIS-FACTORIAL HepG2 Assay for human Zinc Finger Protein GLI1 (AID 2282945). The conditions noted are these: HepG2, Attagene cis-factorial reporter mRNA, GLI element; actives raise or lower the signal. Put shortly: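 Bidirectional curve fits relative to DMSO, using reporter mRNA levels from RT-PCR plus capillary electrophoresis. Cells were HepG2 transiently carrying cis-regulated reporter constructs, harvested 24 h after dosing.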

Assay [10] has as its target Bile acid receptor (Homo sapiens) (UniProt Q96RI1). Put plainly: ATG_IR1_CIS: Attagene CIS-FACTORIAL HepG2 Assay for human Nuclear Receptor Subfamily 1 Group H Member 4 (NR1H4), IR1 submotif (AID 2282946). The conditions noted are these: IR1 reporter transcription, actives raise or lower the signal. Put shortly: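 Cells (human HepG2) carry transiently transfected cis-promoter reporter transcription units. Compounds are incubated 24 h, total RNA is reverse-transcribed and amplified, and labelled fragments are resolved by capillary electrophoresis. Curves use DMSO as baseline.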

A short description of assay [11]: ATG_GRE_CIS: Attagene CIS-FACTORIAL HepG2 Assay for human Glucocorticoid Response Elements (GRE) (AID 2282947). The conditions noted are these: HepG2 GRE cis-reporter, Attagene multiplex mRNA; actives raise or lower the signal. The method in brief:
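Transient MRTU transfection of human HepG2 liver cells; cis-regulated reporters report endogenous factors. 24 h dosing → RNA isolation → RT-PCR → 6-FAM primer extension → HpaI cut → CE fragment analysis. Bidirectional fit, DMSO negative control.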

Assay [12] is described as follows: ATG_ISRE_CIS: Attagene CIS-FACTORIAL HepG2 Assay for human Interferon Regulatory Factor 1 (IRF1) binding to an Interferon-Stimulated Response Element (ISRE) (AID 2282948). The conditions noted are these: HepG2 ISRE cis-reporter (Attagene), mRNA transcription readout; actives raise or lower the signal. The method in brief:
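Quantitation relies on labelled RT-PCR fragments separated by capillary electrophoresis. Human HepG2 cells bearing cis-promoter reporter constructs were treated 24 h; DMSO served as baseline for bidirectional fitting.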

Assay [13] is described as follows: ATG_M_06_CIS: Attagene CIS-FACTORIAL HepG2 Assay for M06 Transcription Factor (Internal Marker) (AID 2282950). The following applies: HepG2 Attagene CIS-FACTORIAL M06 internal marker reporter; actives raise or lower the signal. Put shortly:
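Terse: HepG2, transient MRTU transfection (FuGene 6), 24 h dosing; total RNA, oligo(dT) RT, PCR, FAM label, HpaI cut, capillary electrophoresis; bidirectional fit vs DMSO baseline; background-control endpoint.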

Assay [14] concerns the target Hypoxia-inducible factor 1-alpha (Homo sapiens) (UniProt Q16665). Nature of the assay: ATG_HIF1a_CIS: Attagene CIS-FACTORIAL HepG2 Assay for human Hypoxia Inducible Factor 1 (HIF1A) (AID 2282951). The conditions noted are these: HepG2 Attagene cis-factorial HIF1a reporter transcription; actives raise or lower the signal. Put shortly: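 Endogenous-TF cis reporter readout, human HepG2 cells, 24 h incubation; mRNA detected via RT-PCR and capillary electrophoresis fluorescence; DMSO-normalised bidirectional fitting.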

The target of assay [15] is Hepatocyte nuclear factor 6 (Homo sapiens) (UniProt Q9UBC0). Nature of the assay: ATG_HNF6_CIS: Attagene CIS-FACTORIAL HepG2 Assay for human Hepatocyte Nuclear Factor 6 (HNF6) (AID 2282952). The conditions noted are these: HepG2 Attagene cis-factorial HNF6 reporter transcription; actives raise or lower the signal. The method in brief:
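HepG2 cells transiently transfected with cis-element-driven multiple reporter transcription units, dosed 24 h; reporter mRNA quantified by RT-PCR, FAM primer extension, HpaI digestion and capillary electrophoresis; bidirectional fit versus DMSO baseline.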

Assay [16] addresses Heat shock factor protein 1 (Homo sapiens) (UniProt Q00613). Put plainly: ATG_HSE_CIS: Attagene CIS-FACTORIAL HepG2 Assay for human Heat Shock Transcription Factor 1 (HSE) (AID 2282953). The following applies: HepG2 HSE cis-reporter, Attagene RNA transcription; actives raise or lower the signal. The method in brief:
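Read-out: fluorescence of reporter-specific RT-PCR fragments separated by capillary electrophoresis. HepG2 carrying transfected cis-element reporter units; 24 h dosing; activity fitted in both directions relative to DMSO baseline.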

Assay [17] can be described thus: ATG_MRE_CIS: Attagene CIS-FACTORIAL HepG2 Assay for human Metal Responsive Element (MRE) (AID 2282954). The conditions noted are these: HepG2 MRE cis-reporter transcription, Attagene multiplex; actives raise or lower the signal. The method in brief: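 Transient MRTU transfection of HepG2 (FuGene 6); 24 h dosing; total RNA → oligo(dT) RT, PCR, 6-FAM primer extension, HpaI cut, CE. Bidirectional fit vs DMSO.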

A short description of assay [18]: ATG_EGR_CIS: Attagene CIS-FACTORIAL HepG2 Assay for human Early Growth Response 1 (EGR1) (AID 2282938). The conditions noted are these: HepG2 Attagene CIS-FACTORIAL EGR reporter mRNA; actives raise or lower the signal. The method in brief: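 Fluorescent capillary-electrophoresis signal of reporter cDNA fragments serves as read-out. HepG2 cells bear transiently transfected cis-promoter reporter units and are exposed 24 h; gain- or loss-of-signal is fitted against DMSO.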

Assay [19] in a line: ATG_M_19_CIS: Attagene CIS-FACTORIAL HepG2 Assay for M19 Transcription Factor (Internal Marker) (AID 2282939). The following applies: HepG2 Attagene CIS-FACTORIAL M19 internal marker reporter; actives raise or lower the signal. The method in brief: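 Readout: fluorescent reporter-transcript fragments by capillary electrophoresis after RT-PCR. Human HepG2 liver cells carried transfected MRTU constructs reporting endogenous transcription-factor activity; exposure 24 h. Gain or loss of signal fitted relative to DMSO.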

Assay [20] in a line: ATG_M_32_CIS: Attagene CIS-FACTORIAL HepG2 Assay for M32 Transcription Factor (Internal Marker) (AID 2282949).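 Also: background control marker of the multiplexed CIS panel rather than a real target.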 The following applies: HepG2 Attagene cis-factorial M32 reporter, mRNA; actives raise or lower the signal. Put shortly:
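HepG2 cells transiently transfected with multiplexed cis-regulated reporter units, dosed 24 h. Reporter mRNA quantified by RT-PCR, 6-FAM labelling, HpaI digestion and capillary electrophoresis; bidirectional fit vs DMSO.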

The source made the active and inactive calls. The calls were made as follows: active = hit-call score of the fitted dose curve at least 0.9, where 1 is the maximum; inactive = score below 0.9.

Chain of Hepatocyte nuclear factor 6 (Homo sapiens) (Q9UBC0 whole entry, looked up): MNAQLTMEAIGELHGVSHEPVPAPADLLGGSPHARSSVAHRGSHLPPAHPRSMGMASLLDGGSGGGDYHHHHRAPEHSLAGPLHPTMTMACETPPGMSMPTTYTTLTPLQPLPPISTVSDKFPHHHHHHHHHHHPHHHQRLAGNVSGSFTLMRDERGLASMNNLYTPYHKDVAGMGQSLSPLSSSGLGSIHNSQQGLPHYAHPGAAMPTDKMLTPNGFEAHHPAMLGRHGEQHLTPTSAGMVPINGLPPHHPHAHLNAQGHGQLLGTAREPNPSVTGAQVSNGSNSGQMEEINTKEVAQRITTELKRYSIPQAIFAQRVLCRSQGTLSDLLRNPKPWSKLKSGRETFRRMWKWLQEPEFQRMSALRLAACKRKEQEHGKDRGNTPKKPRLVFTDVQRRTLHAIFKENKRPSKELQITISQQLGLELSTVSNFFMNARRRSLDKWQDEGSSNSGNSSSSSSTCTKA
Chain of Hypoxia-inducible factor 1-alpha (Homo sapiens) (Q16665 whole entry, looked up): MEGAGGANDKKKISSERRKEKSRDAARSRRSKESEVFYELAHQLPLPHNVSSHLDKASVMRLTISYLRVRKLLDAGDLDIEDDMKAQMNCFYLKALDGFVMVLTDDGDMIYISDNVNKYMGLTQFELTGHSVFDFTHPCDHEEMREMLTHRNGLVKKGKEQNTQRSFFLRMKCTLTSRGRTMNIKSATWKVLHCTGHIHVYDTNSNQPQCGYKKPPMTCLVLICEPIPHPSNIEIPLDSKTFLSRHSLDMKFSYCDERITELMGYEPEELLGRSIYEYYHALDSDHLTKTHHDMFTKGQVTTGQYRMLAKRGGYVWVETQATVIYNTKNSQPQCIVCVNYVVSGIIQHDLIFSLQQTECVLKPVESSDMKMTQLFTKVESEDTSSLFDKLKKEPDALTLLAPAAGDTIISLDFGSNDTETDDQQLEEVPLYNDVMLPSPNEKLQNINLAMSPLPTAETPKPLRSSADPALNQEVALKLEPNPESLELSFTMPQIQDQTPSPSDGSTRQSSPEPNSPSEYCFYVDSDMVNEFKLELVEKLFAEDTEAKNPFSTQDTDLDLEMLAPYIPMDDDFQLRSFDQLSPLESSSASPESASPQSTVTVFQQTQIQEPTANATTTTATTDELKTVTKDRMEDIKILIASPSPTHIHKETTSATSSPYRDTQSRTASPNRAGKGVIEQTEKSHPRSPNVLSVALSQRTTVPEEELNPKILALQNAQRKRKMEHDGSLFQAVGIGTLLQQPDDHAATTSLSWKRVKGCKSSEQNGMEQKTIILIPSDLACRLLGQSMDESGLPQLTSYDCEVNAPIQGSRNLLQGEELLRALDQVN
Chain of Hepatocyte nuclear factor 3-beta (Homo sapiens) (Q9Y261 whole entry, looked up, the tested form may be a part): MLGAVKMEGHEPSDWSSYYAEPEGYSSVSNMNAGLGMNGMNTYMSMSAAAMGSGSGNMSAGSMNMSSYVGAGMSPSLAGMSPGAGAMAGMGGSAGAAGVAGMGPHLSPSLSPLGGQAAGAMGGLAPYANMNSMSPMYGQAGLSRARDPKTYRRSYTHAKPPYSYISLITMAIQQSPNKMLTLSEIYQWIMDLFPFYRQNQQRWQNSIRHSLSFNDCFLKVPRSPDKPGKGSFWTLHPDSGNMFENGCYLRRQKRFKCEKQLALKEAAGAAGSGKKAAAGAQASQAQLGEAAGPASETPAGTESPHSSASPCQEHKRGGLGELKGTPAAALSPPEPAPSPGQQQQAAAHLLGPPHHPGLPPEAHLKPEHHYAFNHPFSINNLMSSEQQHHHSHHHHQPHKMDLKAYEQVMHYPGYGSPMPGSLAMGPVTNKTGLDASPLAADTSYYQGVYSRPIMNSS
Chain of Heat shock factor protein 1 (Homo sapiens) (Q00613 whole entry, looked up, the tested form may be a part): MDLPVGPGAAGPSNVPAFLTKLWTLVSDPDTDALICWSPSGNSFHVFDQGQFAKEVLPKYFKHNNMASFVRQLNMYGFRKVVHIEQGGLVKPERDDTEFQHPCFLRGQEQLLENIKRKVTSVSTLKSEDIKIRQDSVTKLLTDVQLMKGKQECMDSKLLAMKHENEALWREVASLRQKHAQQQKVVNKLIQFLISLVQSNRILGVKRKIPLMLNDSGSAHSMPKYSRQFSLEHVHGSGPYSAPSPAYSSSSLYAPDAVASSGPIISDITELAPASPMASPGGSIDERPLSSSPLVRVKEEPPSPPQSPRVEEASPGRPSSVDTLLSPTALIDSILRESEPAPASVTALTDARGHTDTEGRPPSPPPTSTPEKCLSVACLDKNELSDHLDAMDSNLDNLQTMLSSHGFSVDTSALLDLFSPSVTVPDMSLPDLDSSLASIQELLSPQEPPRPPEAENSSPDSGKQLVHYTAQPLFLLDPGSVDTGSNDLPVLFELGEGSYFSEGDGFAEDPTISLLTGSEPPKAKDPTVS
Chain of Bile acid receptor (Homo sapiens) (Q96RI1 whole entry, looked up, the tested form may be a part): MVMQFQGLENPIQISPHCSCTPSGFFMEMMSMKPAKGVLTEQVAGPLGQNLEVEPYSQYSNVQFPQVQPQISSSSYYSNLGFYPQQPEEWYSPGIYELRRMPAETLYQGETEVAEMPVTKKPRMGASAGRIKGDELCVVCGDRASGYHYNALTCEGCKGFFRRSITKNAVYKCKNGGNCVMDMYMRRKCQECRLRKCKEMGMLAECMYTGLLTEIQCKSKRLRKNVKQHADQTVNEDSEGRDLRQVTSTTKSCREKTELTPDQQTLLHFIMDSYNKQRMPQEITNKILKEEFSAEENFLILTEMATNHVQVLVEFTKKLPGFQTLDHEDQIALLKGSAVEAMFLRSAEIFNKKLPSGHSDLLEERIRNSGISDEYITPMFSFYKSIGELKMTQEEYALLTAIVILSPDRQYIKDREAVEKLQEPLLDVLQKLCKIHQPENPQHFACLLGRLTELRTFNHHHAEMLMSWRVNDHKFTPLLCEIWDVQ

With `CCc1cccc(C)c1N(C(=O)CS(=O)(=O)O)C(C)COC` (stereo not given), the molecule was called inactive in [1], in [2], in assay [3], in [5], in assay [6] and in assay [7]. In addition, the molecule was called inactive in assay [8], in [9], in assay [10], in assay [11], in assay [12] and in [13]. Also, the molecule was called inactive in assay [14], in assay [15], in assay [16] and in assay [17]. In addition, the concentration at half-maximal activity (AC50) in [4] was 27.5 µM (active).

Regarding `CC(=O)OC1CCCCC1C(C)(C)C` (stereo not given), the result in assay [1], in [3], in [18], in assay [19], in assay [4] and in [5] was inactive. Besides, the call in assay [6], in [7], in assay [8], in [9], in [11] and in [12] was inactive. Further, the call in assay [20], in [13], in assay [14], in assay [15], in assay [16] and in assay [17] was inactive.

With `N#Cc1ccc(C(c2ccc(C#N)cc2)n2cncn2)cc1`, the molecule was called inactive in [1], in assay [3], in assay [18], in assay [19], in assay [4] and in [5]. Moreover, the molecule was classed as inactive in assay [6], in assay [7], in assay [8], in assay [9], in assay [10] and in assay [11]. The molecule was classed as inactive in [12], in [20], in [13], in assay [14], in assay [15] and in assay [16]. The call in assay [17] was inactive.

Turning to `O=C(Oc1ccccc1)c1ccccc1O`, the call in assay [1], in assay [3], in assay [18], in [4], in [5] and in assay [6] was inactive. The molecule was called inactive in assay [8], in assay [9], in assay [11], in [12], in [20] and in assay [13]. In addition, the molecule was classed as inactive in assay [14], in [15], in [16] and in [17].

For the molecule `CCOC(=O)CC(=O)c1ccccc1`, the outcome in [1], in [3], in assay [18], in [19], in assay [4] and in assay [5] was inactive. Also, the call in assay [6], in assay [7], in [8], in assay [9], in assay [11] and in assay [12] was inactive. The outcome in [20], in [13], in [15], in assay [16] and in assay [17] was inactive.

For `NNS(=O)(=O)c1ccc(Oc2ccc(S(=O)(=O)NN)cc2)cc1`, the molecule was called inactive in assay [1], in [3], in assay [18], in assay [19], in assay [4] and in assay [5]. Further, the outcome in [6], in [7], in assay [8], in assay [9], in assay [10] and in assay [12] was inactive. Moreover, the result in [20], in assay [13], in assay [14], in assay [15], in assay [16] and in [17] was inactive.

As a reminder, the AC50 is the concentration at which the activity in the assay is half-maximal.
